Where “and” joins values, the source holds several entries; their conditions need not be identical. Equal values may be shown once. In all, about 350,000 compounds went through this assay and about 1,300 (0.37%) were called active.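 The calls were made as follows: active = mean added fluorescence quench of at least 8% versus neutral control, with both replicates also reaching 8%; inconclusive = only one of the mean or replicate conditions met; inactive = mean below 8% and not both replicates reaching 8%.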 The list comes from a sample in which actives are over-represented; it also holds similar structures and randomly drawn compounds.
Assay: F508del CFTR correction, initial screen, CFBE line, single point (AID 720511);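 also: cells transiently co-express mutant CFTR-F508del with the halide-sensitive YFP; corrector assay measuring rescue of mutant channel to the surface after 24 h compound exposure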
Details: CFBE cells, YFP halide quenching, at 7.58 µM, stronger effect = higher value, % fluorescence drop versus neutral controls, stimulated with forskolin plus potentiator P3

Activity (quench increase), active:
Oc1ccc(/C=N/Nc2nc(-c3ccccc3F)nc3ccccc23)c(O)c1 12.3%, CN(C)CCNC(=O)c1ccc(Cl)c2cc3ccccc3nc12 12.3%, Cc1c(CCC(=O)O)c(=O)oc2c(C)c(OCc3ccccc3Cl)ccc12 9.04%, O=C1CN(S(=O)(=O)Cc2ccccc2)C[C@@H]2[C@@H](c3ccc(C#Cc4cccc(F)c4)cc3)[C@@H](CO)N12 9.07%, CCCC(=O)Nc1nc2ccc(NC(=O)c3c(F)c(F)c(OC)c(F)c3F)cc2s1 13.3%, CC[N+]1(CC)CC2=Cc3ccccc3CC2C1 (stereo not drawn) 13.8%, NC(=O)CC(NC(=O)Cc1ccc(Br)cc1)c1ccc(NC2CC3CCC2C3)c([N+](=O)[O-])c1 (stereo not drawn) 10.1%, O=C(C1CC1)N1CC(=O)N2[C@H](CO)[C@@H](c3ccc(-c4ccccc4F)cc3)[C@@H]2C1 11.5%, COc1ccc(C#Cc2ccc3c(c2)O[C@@H](CN(C)C(=O)Nc2cccc(OC)c2)[C@H](C)CN([C@H](C)CO)S3(=O)=O)cc1 9.4%, Oc1cccc(/C=N/Nc2ccc(Cl)nn2)c1O 13.3%, Cc1noc(C)c1C(=O)NCC1COc2ccccc2O1 (stereo not drawn) 19.3%, CCOC(=O)N1CCN(S(=O)(=O)c2ccc3c(c2)C(C)C(=O)N3)CC1 (stereo not drawn) 8.05%, Cc1cccc(N(C)C(=O)c2cc3c(=O)[nH]c4ccc(C)cc4c3s2)c1 15.5%, COc1ccc(CNS(=O)(=O)c2cc(-c3cc(C)no3)ccc2C(C)C)cc1 10.7%, O=C(c1[nH]ncc1-c1ccc(Cl)cc1)C1CO1 (stereo not drawn) 9.82%

Activity (quench increase), inactive:
C[C@@H]1CN([C@H](C)CO)C(=O)Cc2cc(NS(=O)(=O)c3ccc(F)cc3)ccc2O[C@H]1CN(C)C -0.0265%, Cc1noc(C)c1NC(=O)N(C)C[C@H]1OCCCC[C@@H](C)Oc2ccc(NC(=O)NC(C)C)cc2C(=O)N([C@H](C)CO)C[C@@H]1C 1.72%, C[C@H](NC(=O)C[C@@H]1C[C@@H]2c3cc(NS(=O)(=O)c4ccc(F)cc4)ccc3O[C@@H]2[C@@H](CO)O1)c1ccccc1 0.793%, Cc1ccc(S(=O)(=O)Nc2ccc3c(c2)C(=O)N([C@@H](C)CO)C[C@@H](C)[C@H](CN(C)Cc2ccc(C(=O)O)cc2)O3)cc1 5.34%, C[C@H](CO)N1C[C@H](C)[C@@H](CN(C)S(=O)(=O)c2ccccc2)Oc2ncc(-c3ccncc3)cc2C1=O 0.7%, COc1ccc(S(=O)(=O)Nc2ccc3c(c2)C(=O)N([C@H](C)CO)C[C@H](C)[C@@H](CN(C)Cc2ccc(-c4ccccc4)cc2)O3)cc1 1.93%, Cc1ccc(S(=O)(=O)N(C)C[C@@H]2Oc3c(NC(=O)Nc4ccc(F)cc4)cccc3C(=O)N([C@H](C)CO)C[C@H]2C)cc1 0.333%, CC(C)(C)[S@@](=O)N1Cc2cc(C(=O)N3CCOCC3)nc(-c3cccc(-c4ccc(C#N)cc4)c3)c2[C@H]1CCO 1.68%, C[C@@H]1CN([C@H](C)CO)C(=O)c2cc(NS(=O)(=O)c3ccc(Cl)cc3)ccc2O[C@@H]1CN(C)CC1CCCCC1 -0.515%, C[C@@H]1CN([C@H](C)CO)C(=O)Cc2cc(NC(=O)Nc3ccccc3)ccc2O[C@@H]1CN(C)Cc1ccc(C(F)(F)F)cc1 0.116%, Cc1noc(C)c1S(=O)(=O)N(C)C[C@H]1Oc2c(NC(=O)c3cnccn3)cccc2C(=O)N([C@H](C)CO)C[C@H]1C -0.706%, C[C@H]1CN([C@@H](C)CO)S(=O)(=O)c2ccc(C3=CCCCC3)cc2O[C@@H]1CN(C)Cc1ccccc1 -0.755%, COCC(=O)N(C)C[C@@H]1Oc2ncc(C#C[C@H](C)O)cc2C(=O)N([C@@H](C)CO)C[C@@H]1C 1.42%, CC1(C(=O)NCc2ccc(F)c(F)c2)Cc2c(-c3ccc4c(c3)OCO4)ccnc2O1 (stereo not drawn) 0.827%, Cn1c(Nc2cccc(Cl)c2)nc2ccccc21 0.14%, COCC(=O)Nc1ccc2c(c1)OC[C@@H](C)N(CCc1ccccc1)C[C@H](C)[C@@H](OC)CN(C)C2=O -4.64%, COc1ccccc1CCNC(=O)C(=O)NCCC1CCCCN1S(=O)(=O)c1cccs1 (stereo not drawn) 0.824%, Cc1noc(C)c1NC(=O)Nc1ccc2c(c1)CC(=O)N([C@@H](C)CO)C[C@H](C)[C@@H](CN(C)CC1CCCCC1)O2 0.161%, CO[C@H]1CN(C)C(=O)c2ccc(NC(=O)c3cccc(F)c3)cc2OC[C@H](C)N(CC2CC2)C[C@@H]1C -0.247%, Cc1ccccc1-c1ccc([C@H]2[C@H]3CN(S(=O)(=O)c4ccc(F)cc4)CCCCN3[C@H]2CO)cc1 -0.288%, CC(=O)Nc1ccc(S(=O)(=O)N(C)c2nc3ccccc3nc2Cl)cc1 2.1%, C[C@@H]1CN([C@H](C)CO)C(=O)Cc2cc(NC(=O)Nc3ccccc3)ccc2O[C@H]1CN(C)Cc1ccc(Cl)c(Cl)c1 -0.242%, COc1ccc2c3c(n(C)c2c1)[C@H](CO)N(S(=O)(=O)c1ccc(C)cc1)CC31CN(C(=O)c2ccccn2)C1 1.98%, COC(=O)COc1cccc2c(=O)n(CC(=O)NCCc3ccc(OC)c(OC)c3)ccc12 -1.22%, C[C@@H]1CN([C@H](C)CO)C(=O)Cc2cc(NC(=O)NC3CCCCC3)ccc2O[C@H]1CN(C)S(C)(=O)=O 0.525% and 3.05%, C[C@@H](O)C#Cc1ccc([C@@H]2[C@H]3CN(S(=O)(=O)c4ccccc4)CCCCN3[C@H]2CO)cc1 1.07%, CCCC#Cc1cnc2c(c1)C(=O)N([C@@H](C)CO)C[C@@H](C)[C@@H](CN(C)Cc1ccccc1F)O2 0.509%, Cc1cccc(CNS(=O)(=O)c2ccc(-c3cnc(C4CC4)o3)cc2)c1 2.12%, CCc1c(C)nc2c(-c3ccccc3)c(C)nn2c1Nc1ccc(NC(C)=O)cc1 0.439%, O=C(Cn1c(NCCO)nc2ccccc21)c1ccc(Cl)cc1Cl 1.26%, Cc1ccc(S(=O)(=O)Nc2ccc3c(c2)C(=O)N([C@H](C)CO)C[C@@H](C)[C@H](CN(C)C(=O)Nc2ccc(C(F)(F)F)cc2)OCCCC[C@H](C)O3)cc1 -0.228%, Cc1ccc2[nH]c(=O)c(CC(=O)O)c(-c3ccccc3)c2c1 -4.85%, CCCNC(=O)[C@@H]1[C@@H](CO)[C@@H]2Cn3c(cccc3=O)[C@H]1N2C(=O)Nc1cc(F)ccc1F -0.221%, C/C=C/c1ccc2c(c1)O[C@H](CN(C)C(=O)Nc1ccccc1)[C@H](C)CN([C@@H](C)CO)S2(=O)=O -0.894%, COc1ccccc1-c1cc2nc(NCc3cccc(Cl)c3)ccn2n1 0.85%, COc1ccccc1C#Cc1ccc([C@@H]2[C@@H](CO)N(C(=O)C3CC3)[C@H]2C#N)cc1 2.81%, CCS(=O)(=O)Nc1ccc2c(c1)C(=O)N(C)[C@H]1CC[C@@H](CC(=O)Nc3ccccc3)O[C@H]1CO2 -3.46%, CN1C(=O)c2cc(NC(=O)Nc3ccccc3Cl)ccc2OC[C@H]2O[C@@H](CC(=O)O)CC[C@H]21 2.42%, C[C@@H]1CCCCO[C@H](CN(C)C(=O)CCC(F)(F)F)[C@@H](C)CN([C@@H](C)CO)C(=O)c2cc(NC(=O)c3ccncc3)ccc2O1 2%, C/C=C/c1ccc([C@H]2[C@@H](CNC(C)C)N(c3nc(CC)cs3)[C@H]2CO)cc1 2.62%, COc1ccc(C(=O)N/N=C(\C)CC(=O)Nc2ccc(Cl)cn2)cc1 0.068%, C[C@H](CO)N1C[C@H](C)[C@H](CN(C)S(=O)(=O)c2ccc(Cl)cc2)Oc2c(NS(C)(=O)=O)cccc2C1=O 1.05%, Cc1cc(-c2ccc(C)c(S(=O)(=O)NCCCN(Cc3ccccc3)C(C)C)c2)on1 0.63%, CCOc1ccccc1CNS(=O)(=O)c1cc(-c2cc(C)no2)ccc1C -0.998%, C[C@@H]1CN([C@@H](C)CO)S(=O)(=O)c2ccc(-c3ccc(F)cc3)cc2O[C@@H]1CN(C)CC1CC1 2.11%, C[C@@H]1CN([C@H](C)CO)C(=O)c2cccc(NC(=O)Nc3ccccc3)c2O[C@@H]1CN(C)C(=O)NC1CCCCC1 -1.15%, COc1ccc(S(=O)(=O)Nc2ccc3c(c2)C(=O)N([C@@H](C)CO)C[C@@H](C)[C@H](CN(C)C(=O)Nc2ccc(C(F)(F)F)cc2)OCCCC[C@@H](C)O3)cc1 -1.09%, O=C(C[C@H]1C[C@@H]2c3cc(NC(=O)c4ccc5c(c4)OCO5)ccc3O[C@@H]2[C@@H](CO)O1)NCCN1CCCCC1 0.031%, CCOc1ccc(NC(=O)c2ccc(NC(=O)COC(=O)c3ccc(NC(=O)CC#N)cc3)cc2)cc1 -1.21%, CN(c1ccc(O)cc1)c1nc(-c2cccnc2)cs1 3.59%, O=C1c2cccc3c([N+](=O)[O-])ccc(c23)C(=O)N1CC1CCCO1 (stereo not drawn) 0.491%, COc1cc(OC)cc(C(=O)N[C@H](C(=O)NNC(=O)c2ccc(Br)cc2)C(C)C)c1 -1.77%, Nc1c(Cl)cc(S(N)(=O)=O)cc1S(N)(=O)=O -0.405%, COc1ccc2c3c(n(C)c2c1)[C@@H](CO)N(CC1CC1)CC31CCN(C(=O)c2cccc(F)c2)CC1 -0.0985%, CC(C)CC#Cc1ccc2c(c1)O[C@@H](CN(C)C(=O)c1ccccn1)[C@@H](C)CN([C@H](C)CO)S2(=O)=O 0.306%, COc1cc(C(=O)NCc2cc3cc(Cl)ccc3n2C)cc(OC)c1OC 2.35%, NS(=O)(=O)c1ccc(CNC(=O)c2cnccn2)cc1 3.51%, CCOc1c2ccc(C(=O)NCc3ccc(OC(F)(F)F)cc3)cc2nn1C 0.909%
